Results filed as inconclusive are left out. Activity calls are given as the source filed them. The call rests on the fitted dose curve; in most records, active means well fitted inhibition curve with a large enough effect; inconclusive means small, poorly fitted or top-dose-only effect; inactive means flat fitted curve, though single readings scatter.
Experiments:
Experiment in all cases: qHTS profiling for inhibitors of Plasmodium falciparum proliferation (AID 504749); further: nearly all actives have a fitted effect of over 60% in size
Conditions in all cases: P. falciparum in erythrocytes, SYBR Green DNA, 72 h; series mostly up to 28.7 µM
DIV17 = test system: DIV17
Method in brief: (§1)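 P. falciparum-infected erythrocytes (0.3% parasitemia, 2.5% hematocrit) incubated with compound 72 h at 37 C, 5% CO2. Parasite DNA detected by SYBR Green after lysis, overnight at room temperature; normalised to 0.29 uM artemisinin and DMSO.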

DIV30 = test system: DIV30
Method in brief: as §1

Dd2 = test system: Dd2
Method in brief: as §1

ECU = test system: ECU
Method in brief: as §1

FAB9 = test system: FAB9
Method in brief: as §1

GB4 = test system: GB4
Method in brief: as §1

HB3 = test system: HB3
Method in brief: as §1

ICS = test system: ICS
Method in brief: as §1

JCK = test system: JCK
Method in brief: as §1

N140 = test system: N140
Method in brief: as §1

P93_24 = test system: P93_24
Method in brief: as §1

P94_40 = test system: P94_40
Method in brief: as §1

PAD = test system: PAD
Method in brief: as §1

PC15 = test system: PC15
Method in brief: as §1

PC26 = test system: PC26
Method in brief: as §1

PC49 = test system: PC49
Method in brief: as §1

SC27B = test system: SC27B
Method in brief: as §1

TAB109 = test system: TAB109
Method in brief: as §1

TAB113 = test system: TAB113
Method in brief: as §1

TAB165 = test system: TAB165
Method in brief: as §1

Measured: Potency

C/C=C/C=N/NC(=O)c1ccncc1
inactive: all assays above

c1ccc(-c2nc[nH]c2-c2ccccc2)cc1
inactive: all assays above

Cc1c(-c2ccccc2)oc2c(C(=O)OCCN3CCCCC3)cccc2c1=O
inactive: all assays above

CC[C@H](c1ccc(O)cc1)[C@@H](CC)c1ccc(O)cc1
inactive: all assays above

O=C(NCCc1c[nH]c2ccccc12)c1cccnc1
inactive: all assays above

O=S(=O)(O)c1ccc(O)cc1
inactive: all assays above

Nc1ccc(S(=O)(=O)NCc2ccccc2)cc1
inactive: all assays above

CC(C)Cc1ccc(CC(=O)O)cc1
inactive: all assays above

CCCCCCCCCCCCSCCOCCO
inactive: all assays above

Cc1c[nH]c2ccccc12
inactive: all assays above

O=C1C(CCS(=O)c2ccccc2)C(=O)N(c2ccccc2)N1c1ccccc1 (stereo not given)
inactive: all assays above

N#CCC(=O)NN
inactive: all assays above

C[C@@H](O)[C@H]1C(=O)N2C(C(=O)O)=C(S[C@@H]3CN[C@H](CNS(N)(=O)=O)C3)[C@H](C)[C@H]12
inactive: all assays above

Reference: PubChem BioAssay (NCATS)
